Data from PubChem BioAssay (NCATS).
Inconclusive results are not listed. Activity calls are given as the source filed them. Unless noted, calls come from the whole dose curve; as a rule, active = well fitted curve in the direction sought with a large enough effect; inconclusive = small, poorly fitted or top-dose-only effect, or another doubt; inactive = no such curve, though single readings can be large; an effect the other way counts as inactive or inconclusive.

Key:
[1] = NFAT Signaling Pathway (AID 444; active = well fitted curve in either direction with a large enough effect, not every such curve was filed as active;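 note: carbachol stimulus at about its EC50 of 1 µM final; % is set by controls: 0 for no effect and ±100 for the full control effect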); settings: Jurkat NFAT-bla M1, carbachol, beta-lactamase ratio, 5 h
Method in brief: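 Jurkat cells with NFAT-driven β-lactamase reporter and co-expressed M1 receptor, stimulated with carbachol (final 1 uM, ~EC50), compound titration, 5 h at 37 °C. CCF4 loaded 1 h at RT; 460/530 nm ratio gave %activity and AC50.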

[2] = target: Pyruvate kinase (Leishmania mexicana) (UniProt Q27686); assay: qHTS Validation Assay for Inhibitors of Leishmania Mexicana Pyruvate Kinase (AID 945);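 note: 0% = DMSO only neutral control wells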
Pyruvate kinase (Leishmania mexicana), sequence (Q27686 2-499 E452W): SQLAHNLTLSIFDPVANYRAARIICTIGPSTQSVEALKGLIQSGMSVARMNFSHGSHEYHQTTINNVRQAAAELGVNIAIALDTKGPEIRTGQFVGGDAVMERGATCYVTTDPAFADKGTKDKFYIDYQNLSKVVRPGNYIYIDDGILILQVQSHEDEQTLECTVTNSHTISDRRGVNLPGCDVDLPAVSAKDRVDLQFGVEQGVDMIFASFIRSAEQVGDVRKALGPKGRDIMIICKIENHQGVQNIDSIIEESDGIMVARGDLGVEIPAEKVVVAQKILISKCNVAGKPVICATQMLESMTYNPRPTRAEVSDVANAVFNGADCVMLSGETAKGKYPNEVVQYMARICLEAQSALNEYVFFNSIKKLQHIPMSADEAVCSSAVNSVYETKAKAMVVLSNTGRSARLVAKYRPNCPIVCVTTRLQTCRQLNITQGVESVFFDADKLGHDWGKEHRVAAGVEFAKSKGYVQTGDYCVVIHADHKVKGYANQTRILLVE
Method in brief: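 Substrate mix (0.5 mM PEP, 0.1 mM ADP, 7 mM MgCl2, 50 mM KCl, pH 7.2 imidazole) received compound by pin tool, then 0.2 nM LmPYK E451W. After 1 h at room temperature, PKLight was added and luminescence measured.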

[3] = target: Pyruvate kinase PKM (Homo sapiens) (UniProt P14618); assay: qHTS Assay for Activators of Human Muscle Pyruvate Kinase (AID 954; active = well fitted curve in the direction sought with a large enough effect, not every such curve was filed as active;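 note: 0% = uninhibited enzyme and -100% = no enzyme or full thiadiazolimine inhibition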)
Pyruvate kinase PKM (Homo sapiens), sequence (P14618 whole entry, looked up): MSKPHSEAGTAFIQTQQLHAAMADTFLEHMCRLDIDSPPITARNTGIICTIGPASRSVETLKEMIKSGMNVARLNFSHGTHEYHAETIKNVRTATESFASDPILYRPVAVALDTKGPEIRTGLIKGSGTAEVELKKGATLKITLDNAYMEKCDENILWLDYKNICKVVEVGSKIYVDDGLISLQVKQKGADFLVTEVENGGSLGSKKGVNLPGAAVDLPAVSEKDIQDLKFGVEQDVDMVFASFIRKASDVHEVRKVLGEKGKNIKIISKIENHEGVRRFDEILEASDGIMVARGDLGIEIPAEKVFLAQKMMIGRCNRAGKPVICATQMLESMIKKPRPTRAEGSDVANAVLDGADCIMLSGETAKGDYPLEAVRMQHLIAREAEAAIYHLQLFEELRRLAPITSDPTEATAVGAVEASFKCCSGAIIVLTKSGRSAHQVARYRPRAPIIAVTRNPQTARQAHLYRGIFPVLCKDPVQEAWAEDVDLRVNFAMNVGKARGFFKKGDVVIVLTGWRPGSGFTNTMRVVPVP
Method in brief: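 PKM2, human, >95% pure, 0.1 nM; PEP 0.5 mM (Km), ADP 0.1 mM; 50 mM imidazole pH 7.2, 50 mM KCl, 0.01% Tween 20, 0.05% BSA; 1 h RT; luciferase luminescence readout.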

[4] = target: Alpha-galactosidase A (Homo sapiens) (UniProt P06280); assay: Counterscreen for Glucocerebrosidase Inhibitors: qHTS Assay for Human alpha-Galactosidase at pH 4.5 (AID 992); note: 0% is about no effect
Alpha-galactosidase A (Homo sapiens), sequence (P06280 whole entry, looked up): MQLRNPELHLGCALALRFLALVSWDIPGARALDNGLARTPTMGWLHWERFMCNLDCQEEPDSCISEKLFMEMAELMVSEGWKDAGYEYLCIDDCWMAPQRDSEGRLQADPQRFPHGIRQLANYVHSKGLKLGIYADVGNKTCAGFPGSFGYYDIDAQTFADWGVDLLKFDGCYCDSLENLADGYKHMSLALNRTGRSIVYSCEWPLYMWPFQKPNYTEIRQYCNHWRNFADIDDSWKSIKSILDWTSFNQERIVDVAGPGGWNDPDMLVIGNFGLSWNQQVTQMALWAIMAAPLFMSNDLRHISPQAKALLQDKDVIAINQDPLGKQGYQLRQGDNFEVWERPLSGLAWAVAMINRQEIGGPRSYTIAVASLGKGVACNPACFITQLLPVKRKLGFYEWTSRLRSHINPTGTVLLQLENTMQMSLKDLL
Method in brief: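 Fluorogenic 4-MU alpha-D-galactoside (80 uM) hydrolysis, 2 nM enzyme, pH 4.5 citrate buffer + 0.005% Tween-20; 20 min RT; NaOH/glycine pH 10 stop; Ex365/Em440. Compounds titrated 0.7 nM–77 uM; Hill-equation AC50.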

[5] = target: alpha-glucosidase (Oryza sativa, rice) (UniProt Q653V4); assay: Counterscreen for Glucocerebrosidase Inhibitors: qHTS Assay for Rice alpha-Glucosidase at pH 5.0 (AID 997);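 note: 0% = full activity with enzyme and -100% = basal without enzyme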
Method in brief: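 Endpoint fluorogenic assay at pH 5.0: compounds (0.7 nM to 77 uM) titrated against 4 nM rice enzyme and 400 uM 4-MU-alpha-glucoside for 20 min at room temperature; NaOH/glycine stop, read ex 365/em 440 nm, Hill-fitted AC50.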

[6] = target: Alpha-galactosidase (Coffea arabica) (UniProt Q42656); assay: Counterscreen for Glucocerebrosidase Inhibitors: qHTS Assay for Coffee Bean alpha-Galactosidase at pH 5.9 (AID 998);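 note: plate controls were uninhibited enzyme for no effect and no-enzyme basal signal for full effect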
Alpha-galactosidase (Coffea arabica), sequence (Q42656 whole entry, looked up): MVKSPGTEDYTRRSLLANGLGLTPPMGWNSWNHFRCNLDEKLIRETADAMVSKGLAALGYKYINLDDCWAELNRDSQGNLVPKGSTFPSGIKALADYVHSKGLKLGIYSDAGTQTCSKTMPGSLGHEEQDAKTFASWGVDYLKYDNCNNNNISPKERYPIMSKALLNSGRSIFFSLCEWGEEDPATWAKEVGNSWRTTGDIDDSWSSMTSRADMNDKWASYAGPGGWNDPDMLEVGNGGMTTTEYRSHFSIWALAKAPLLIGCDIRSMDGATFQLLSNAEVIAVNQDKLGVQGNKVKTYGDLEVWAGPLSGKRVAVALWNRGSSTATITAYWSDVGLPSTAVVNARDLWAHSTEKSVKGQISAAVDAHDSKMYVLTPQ
Method in brief: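 Enzyme 2 nM + cpd (0.7 nM–77 uM titration) + 4-MU-alpha-Gal 80 uM, pH 5.9 citrate/Tween-20, RT 20 min, NaOH/glycine stop pH 10, fluor 365/440. Normalized to no-enzyme and full-activity controls; Hill-fit AC50.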

[7] = Validation of Assay for Modulators of Lamin A Splicing (AID 1459; active = well fitted curve in the direction sought with a large enough effect in the signal ratio; the % refers to the signal ratio;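 note: cells exposed to compound for two days before reading; 0% is about no effect; ratio rise marks activators and ratio drop marks inhibitors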)
Method in brief: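 Splicing correction read as GFP (500-530 nm) over DsRed2 (575-640 nm) object intensity after 48 h compound exposure of reporter HeLa S3 clones (600 cells/well, 2% FBS medium); ancitabine and cycloheximide titrations, 0.5% DMSO as vehicle.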

[8] = target: DNA repair nuclease/redox regulator APEX1 (Homo sapiens) (UniProt P27695); assay: qHTS Validation Assay for Inhibitors of the Human Apurinic/apyrimidinic Endonuclease 1 (APE1) (AID 1705;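 note: TAMRA fluorescence gain over two minutes as APE1 cuts a quenched THF abasic duplex; % is set by controls: 0 for no effect and ±100 for the full control effect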)
DNA repair nuclease/redox regulator APEX1 (Homo sapiens), sequence (P27695 whole entry, looked up): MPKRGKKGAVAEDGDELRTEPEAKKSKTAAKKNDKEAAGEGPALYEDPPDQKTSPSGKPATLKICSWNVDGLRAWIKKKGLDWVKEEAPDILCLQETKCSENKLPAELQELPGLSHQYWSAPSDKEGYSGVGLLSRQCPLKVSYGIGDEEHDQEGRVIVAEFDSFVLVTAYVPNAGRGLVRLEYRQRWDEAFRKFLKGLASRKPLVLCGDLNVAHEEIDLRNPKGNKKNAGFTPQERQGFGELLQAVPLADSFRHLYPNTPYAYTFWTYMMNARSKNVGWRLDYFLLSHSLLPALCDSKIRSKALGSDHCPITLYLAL
Method in brief: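 Activity read as rising fluorescence (598 nm emission, 525 nm excitation) from incision of a TAMRA/BHQ-2 duplex carrying a THF abasic site (50 nM). Compound and enzyme sat 15 min at RT before substrate start; signal change between first and third 60-s reads.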

[9] = Counterscreen for APE1 Inhibitors: Fluorescent Dye Displacement Validation Assay (AID 1707);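 note: plate controls were ThO with dsDNA and no compound for no effect and ThO without dsDNA for full effect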
Method in brief: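 Endpoint fluorescence read at 480 nm excitation / 540 nm emission; DNA-binding compounds lower signal by displacing 250 nM Thiazole Orange from 50 nM dsDNA containing a tetrahydrofuran abasic site, Tris-HCl pH7.5 buffer with NaCl and MgCl2.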

[10] = target: Ferritin light chain (Equus caballus) (UniProt P02791); assay: qHTS Validation Assay for Identification of Novel General Anesthetics (AID 2323); note: % is set by controls: 0 for no effect and ±100 for the full control effect
Ferritin light chain (Equus caballus), sequence (P02791 2-175 limits assumed): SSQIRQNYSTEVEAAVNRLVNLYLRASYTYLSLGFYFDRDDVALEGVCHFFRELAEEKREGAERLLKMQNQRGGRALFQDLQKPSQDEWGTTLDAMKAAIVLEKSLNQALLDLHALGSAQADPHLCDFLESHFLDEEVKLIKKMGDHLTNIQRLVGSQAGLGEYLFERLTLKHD
Method in brief: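 Competitive displacement of the profluorescent anesthetic 1-AMA (50% saturated, PBS) from 10 uM apoferritin, 10 min, room temperature. Activity is normalized 380/535 nm fluorescence; concentration-response fitted with a four-parameter Hill equation.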

[11] = target: ATP-dependent DNA helicase Q1 (Homo sapiens) (UniProt P46063); assay: qHTS Validation Assay for Inhibitors of RecQ-Like Dna Helicase 1 (RECQ1) (AID 2353);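 note: plate controls were DMSO vehicle for no effect and enzyme-free control for full effect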
Method in brief: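 RECQ1T1 50 nM; forked duplex (20 bp + 30-nt ss tails) 200 nM, ATP 2 mM final; pH 8.0, 2 mM MgCl2, 2.5 ug/ml poly(dI-dC); 15 min compound preincubation; discontinuous kinetic read over 2 h at RT.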

[12] = Validation screen for small molecules that induce DNA re-replication in MCF 10A normal breast cells (AID 463097); note: 0% is about no effect; nearly all actives have a fitted effect of over 60% in size
Method in brief: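 Read-out is Hoechst total nuclear intensity by fluorescence scanning imager, flagging increased high-DNA-content nuclei. Compounds were incubated with MCF 10A cells for 48 hr (37 C, 5% CO2) before 40 min staining.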

[13] = target: M-phase phosphoprotein 8 (Homo sapiens) (UniProt Q99549); assay: qHTS Validation Assay for Inhibitors for MPP8 Chromodomain Interactions with Methylated Histone Tails (AID 488949);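 note: AlphaScreen signal from MPP8 chromodomain bound to biotinylated H3K9me3 peptide; top concentration of the series differs between compounds; % is set by controls: 0 for no effect and ±100 for the full control effect; nearly all actives have a fitted effect of over 55% in size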
M-phase phosphoprotein 8 (Homo sapiens), sequence (Q99549 whole entry, looked up): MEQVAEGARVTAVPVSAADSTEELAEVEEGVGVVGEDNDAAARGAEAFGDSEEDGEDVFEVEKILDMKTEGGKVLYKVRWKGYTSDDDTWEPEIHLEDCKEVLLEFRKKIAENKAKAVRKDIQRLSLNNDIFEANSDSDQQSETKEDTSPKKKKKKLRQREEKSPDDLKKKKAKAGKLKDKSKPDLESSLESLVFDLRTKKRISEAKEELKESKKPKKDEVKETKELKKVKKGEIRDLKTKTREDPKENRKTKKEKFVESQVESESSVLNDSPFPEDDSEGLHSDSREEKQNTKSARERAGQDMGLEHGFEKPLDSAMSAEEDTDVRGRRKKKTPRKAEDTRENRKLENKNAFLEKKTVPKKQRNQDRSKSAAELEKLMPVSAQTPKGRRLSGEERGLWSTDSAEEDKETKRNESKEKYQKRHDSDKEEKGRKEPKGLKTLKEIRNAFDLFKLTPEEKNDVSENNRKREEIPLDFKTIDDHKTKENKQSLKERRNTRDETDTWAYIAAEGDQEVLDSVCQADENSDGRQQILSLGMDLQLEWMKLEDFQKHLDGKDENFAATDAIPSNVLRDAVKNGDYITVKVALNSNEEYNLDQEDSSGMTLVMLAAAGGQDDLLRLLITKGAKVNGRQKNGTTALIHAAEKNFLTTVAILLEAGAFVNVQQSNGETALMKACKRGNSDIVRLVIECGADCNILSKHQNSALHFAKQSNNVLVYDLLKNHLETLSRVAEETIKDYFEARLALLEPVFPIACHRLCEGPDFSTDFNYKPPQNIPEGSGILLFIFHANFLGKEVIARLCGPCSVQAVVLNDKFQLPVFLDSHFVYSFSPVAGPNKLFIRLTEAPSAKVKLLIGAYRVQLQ
Method in brief: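 AlphaScreen proximity signal from streptavidin donor and Ni-chelate acceptor beads (10 ug/mL each) reported binding of MPP8 to trimethyl-K9 H3(1-18) peptide, both at 50 nM. The complex formed 30 min before a 30 min compound exposure at room temperature, in PBS pH 7.4.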

[14] = target: Transient receptor potential cation channel subfamily V member 1 (Homo sapiens) (UniProt Q8NER1); assay: HTS Assay for Compounds that Act as Enhancers of the Vanilloid Receptor 1 (AID 488979); note: 0% is about no effect
Transient receptor potential cation channel subfamily V member 1 (Homo sapiens), sequence (Q8NER1 whole entry, looked up): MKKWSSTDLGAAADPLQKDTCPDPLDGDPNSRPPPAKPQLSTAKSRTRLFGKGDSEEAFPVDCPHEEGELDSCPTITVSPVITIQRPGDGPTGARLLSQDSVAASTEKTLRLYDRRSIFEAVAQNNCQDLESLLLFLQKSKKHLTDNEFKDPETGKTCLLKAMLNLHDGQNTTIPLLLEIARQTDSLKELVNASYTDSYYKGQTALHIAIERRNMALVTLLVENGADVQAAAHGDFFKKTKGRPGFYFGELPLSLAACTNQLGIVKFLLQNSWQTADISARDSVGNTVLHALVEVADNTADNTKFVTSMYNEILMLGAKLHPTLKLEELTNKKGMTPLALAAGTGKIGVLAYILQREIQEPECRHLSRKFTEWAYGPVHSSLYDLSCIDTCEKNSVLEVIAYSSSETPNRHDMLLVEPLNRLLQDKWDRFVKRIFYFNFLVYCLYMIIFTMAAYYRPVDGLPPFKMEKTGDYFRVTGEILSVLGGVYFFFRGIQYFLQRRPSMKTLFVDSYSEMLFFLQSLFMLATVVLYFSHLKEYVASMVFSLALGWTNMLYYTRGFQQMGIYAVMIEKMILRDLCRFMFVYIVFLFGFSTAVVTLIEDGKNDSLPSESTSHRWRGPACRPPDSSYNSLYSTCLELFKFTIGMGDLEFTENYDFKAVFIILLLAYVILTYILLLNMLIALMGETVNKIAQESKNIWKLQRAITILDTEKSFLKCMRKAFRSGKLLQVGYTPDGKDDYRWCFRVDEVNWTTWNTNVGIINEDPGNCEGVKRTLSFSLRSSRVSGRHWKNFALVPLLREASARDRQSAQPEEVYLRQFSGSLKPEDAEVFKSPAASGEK
Method in brief: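 TRPV1 cells loaded with Fluo-8 calcium dye; compound added and Ca2+ signal (ex 480/em 520 nm) followed 3 min, then capsaicin at EC20 added and read 2 more min to detect enhancement.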

[15] = target: Thyrotropin receptor (Homo sapiens) (UniProt P16473); assay: qHTS Assay for Antagonists of the Thyroid Stimulating Hormone Receptor (AID 488980); note: 0% is about no effect
Method in brief: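 Inhibition of cAMP raised by EC80 TSH (4 nM final) was read by HTRF, with lysate cAMP competing against cAMP-d2 for cryptate antibody after 30 min at room temperature. The cells were transfected HEK293 held in phosphodiesterase inhibitor RO 20-1724 at 70 uM.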

[16] = target: Thyrotropin-releasing hormone receptor (Homo sapiens) (UniProt P34981); assay: qHTS for Small Molecule Agonists and Allosteric Enhancers of Human TRH Receptor: Validation Screen for Agonists (AID 493127;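 active = calcium activation more than 3 SD above the typical response in the agonist read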;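 note: intracellular calcium rise by fluo-8 fluorescence before TRH EC20 addition; 0% is about no effect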); settings: TRH receptor agonist cell assay; at 2 µM; hits give high values
Thyrotropin-releasing hormone receptor (Homo sapiens), sequence (P34981 whole entry, looked up): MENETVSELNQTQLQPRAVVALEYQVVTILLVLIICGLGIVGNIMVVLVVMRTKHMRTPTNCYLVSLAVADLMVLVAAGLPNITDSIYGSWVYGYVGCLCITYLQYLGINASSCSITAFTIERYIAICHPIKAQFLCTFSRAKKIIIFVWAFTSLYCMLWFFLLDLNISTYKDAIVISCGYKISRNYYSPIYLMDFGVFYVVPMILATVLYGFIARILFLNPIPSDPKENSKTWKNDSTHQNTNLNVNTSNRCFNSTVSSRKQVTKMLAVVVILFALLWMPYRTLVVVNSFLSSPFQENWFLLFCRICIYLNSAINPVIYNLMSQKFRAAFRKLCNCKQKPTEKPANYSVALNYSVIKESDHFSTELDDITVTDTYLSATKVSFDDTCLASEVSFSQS
Method in brief: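 Compound-evoked intracellular calcium release in fluo-8-loaded TRHR cells, read kinetically on FDSS (Ex 480/Em 530, 1 s/cycle) after 23 nL pintool transfer. Agonist phase preceded 10 nM TRH EC20 addition.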

[17] = target: Galactokinase (Homo sapiens) (UniProt P51570); assay: qHTS Validation Assay for Inhibitors of Human Galactokinase (GALK) (AID 493189); note: 0% is about no effect
Galactokinase (Homo sapiens), sequence (P51570 whole entry, looked up): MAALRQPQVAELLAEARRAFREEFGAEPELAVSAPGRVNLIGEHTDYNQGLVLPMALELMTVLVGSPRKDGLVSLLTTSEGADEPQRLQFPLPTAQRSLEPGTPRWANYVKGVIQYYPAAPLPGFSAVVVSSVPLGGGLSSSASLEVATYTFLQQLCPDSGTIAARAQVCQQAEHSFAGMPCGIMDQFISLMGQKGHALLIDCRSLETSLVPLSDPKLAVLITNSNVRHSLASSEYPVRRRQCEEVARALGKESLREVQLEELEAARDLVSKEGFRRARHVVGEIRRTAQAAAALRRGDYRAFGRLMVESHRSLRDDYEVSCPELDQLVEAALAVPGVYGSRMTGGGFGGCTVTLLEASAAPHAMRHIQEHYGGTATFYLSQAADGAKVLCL
Method in brief: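 Inhibition was measured as remaining ATP, detected by luciferase luminescence after a 1 h room-temperature reaction. Final conditions: 5 nM GALK, 100 uM galactose, 35 uM ATP, pH 8.0 HEPES buffer.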

[18] = target: Cytochrome P450 3A4 (Homo sapiens) (UniProt P08684); assay: qHTS Assay for Activators of Cytochrome P450 3A4 (AID 885); note: nearly all actives have a fitted effect of over 65% in size
Method in brief: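 Activators are scored by enhanced luminescence from CYP3A4 conversion of luciferin-PPXE (25uM, equal to KM) to luciferin, after 60 min at RT with an NADPH-regenerating system.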

COc1cc(CCN)ccc1O
inactive: activity change, negative = inhibition ([1]; at 38 µM (top of the series)) 5.48% | outcome [2] | outcome [3] | outcome [4] | outcome [5] | outcome [6] | outcome [7] | Potency [8] | Potency [9] | outcome [10] | Potency [11] | Potency [12] | Potency [13] | outcome [14] | outcome [15] | activation [16] -0.312% | outcome [17]

N[C@@H](Cn1cc(I)c(=O)[nH]c1=O)C(=O)O
inactive: outcome [2] | outcome [3] | outcome [4] | outcome [5] | outcome [7] | Potency [8] | Potency [9] | outcome [10] | Potency [11] | Potency [12] | Potency [13] | outcome [14] | outcome [15] | activation [16] 0.375% | outcome [17]

COc1ccc(CCN)cc1O
inactive: activity change, negative = inhibition ([1]; at 38 µM (top of the series)) -3.06% | outcome [2] | outcome [3] | outcome [4] | outcome [5] | outcome [6] | outcome [7] | Potency [9] | outcome [10] | Potency [11] | Potency [12] | Potency [13] | outcome [14] | outcome [15] | activation [16] 1.06% | outcome [17]

CN1CCN(c2ccc3ccccc3n2)CC1
inactive: activity change, negative = inhibition ([1]; at 38 µM (top of the series)) -20.6% | outcome [2] | outcome [3] | outcome [4] | outcome [5] | outcome [6] | outcome [7] | Potency [8] | Potency [9] | outcome [10] | Potency [11] | Potency [12] | Potency [13] | outcome [14] | outcome [15] | activation [16] 1.56% | outcome [17]

CC(O)C(C)OC(=O)[C@@H]1C[C@@H]2c3cccc4c3c(cn4C(C)C)C[C@H]2N(C)C1 (stereo partly drawn)
inactive: outcome [7] | Potency [8] | Potency [9] | outcome [10] | Potency [11] | Potency [12] | Potency [13] | outcome [14] | outcome [15] | activation [16] 4% | outcome [17]

COc1ccc2c3c([nH]c2c1)C(C)=NCC3
inactive: activity change, negative = inhibition ([1]; at 17.2 µM (top of the series)) -3.75% | Potency [18]

C[N+]1(C)CCc2cc3c(cc2C1C1OC(=O)c2c1ccc1c2OCO1)OCO3 (stereo not drawn)
inactive: outcome [7] | Potency [8] | Potency [9] | outcome [10] | Potency [11] | Potency [12] | Potency [13] | outcome [14] | outcome [15] | activation [16] 0.938% | outcome [17]

COc1ccc2[nH]cc(C3=CCNCC3)c2c1
inactive: Potency [18]

CC(C)[C@@]1(NC(=O)[C@@H]2C[C@H]3c4cccc5[nH]cc(c45)C[C@@H]3N(C)C2)O[C@@]2(O)[C@H]3CCCN3C(=O)[C@H](Cc3ccccc3)N2C1=O
inactive: outcome [2] | outcome [3] | outcome [4] | outcome [5] | outcome [6]

C=CCN1C[C@H](C)N([C@H](c2ccc(C(=O)N(CC)CC)cc2)c2cccc(O)c2)C[C@H]1C
inactive: Potency [18]

CC(=O)C1=C(O)[C@@H]2[C@@H]3c4c[nH]c5cccc(c45)C[C@@H]3C(C)(C)N2C1=O
inactive: Potency [18]

CN(C(=O)Cc1ccc(Cl)c(Cl)c1)[C@H](CN1CCCC1)c1ccccc1
inactive: Potency [18]
